From PubChem BioAssay (NCI)
This is part of a sample that, as a whole, favours compounds with a hit. Of some 79,000 tested, about 15% had one in any assay. Active and inactive are the calls of the source. Rule as the data show it: active = growth inhibition above about 70%; inactive = the rest.

What was measured:
[1] = NCI Yeast Anticancer Drug Screen. Data for the rad52 strain (AID 147);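 also: 0% = growth of vehicle-treated control cultures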; conditions: S. cerevisiae rad52 mutant growth inhibition, stronger effect = higher value
Summary of the method: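 Inhibition of yeast growth, referenced to vehicle controls, was the measured output for a strain with defective DNA damage repair.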

[2] = NCI Yeast Anticancer Drug Screen. Data for the wt1 strain (AID 149);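 also: 0% = growth of vehicle-treated wt1 cultures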; conditions: S. cerevisiae wt1 strain (SPY 50644) growth inhibition, stronger effect = higher value
Summary of the method: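 Using yeast strain wt1, compound-induced growth inhibition was determined against vehicle-treated cultures.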

[3] = NCI Yeast Anticancer Drug Screen. Data for the rad50EPP+ strain (AID 151);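 also: 0% = growth of vehicle-treated control cultures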; conditions: S. cerevisiae rad50 mutant strain, stronger effect = higher value
Summary of the method: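 Genetically defined yeast (rad50EPP+, DNA damage repair alteration) is grown with compound, and inhibition of growth is expressed relative to vehicle-treated controls.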

[4] = NCI Yeast Anticancer Drug Screen. Data for the mgt1 strain (AID 153); conditions: S. cerevisiae mgt1 mutant growth inhibition, stronger effect = higher value
Summary of the method: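 In the mgt1 strain, test compounds were added and growth inhibition was determined relative to vehicle-treated controls.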

[5] = NCI Yeast Anticancer Drug Screen. Data for the rad50 strain (AID 155);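 also: 0% = growth of vehicle-only cultures of the same strain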; conditions: S. cerevisiae rad50 strain growth inhibition, stronger effect = higher value
Summary of the method: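 Relative growth inhibition (compound vs vehicle) was measured in yeast with a defined repair-gene alteration.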

[6] = NCI Yeast Anticancer Drug Screen. Data for the mec2-1 strain (AID 157); conditions: S. cerevisiae mec2-1 strain, stronger effect = higher value
Summary of the method: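 Each compound was tested on mec2-1 yeast, a strain altered in DNA damage repair or cell cycle control. Growth inhibition is reported relative to vehicle.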

[7] = NCI Yeast Anticancer Drug Screen. Data for the rad14 strain (AID 159);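 also: 0% = growth of vehicle-treated control cultures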; conditions: S. cerevisiae rad14 strain growth inhibition, stronger effect = higher value
Summary of the method: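 Screen for anticancer potential: a yeast strain altered in DNA damage repair is grown with compound, and reduced growth is quantified against vehicle controls.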

[8] = NCI Yeast Anticancer Drug Screen. Data for the sgs1 mgt1 strain (AID 161);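 also: 0% = growth of cultures given vehicle only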; conditions: S. cerevisiae sgs1 mgt1 strain, stronger effect = higher value
Summary of the method: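 Genetically altered yeast, compound exposure, growth inhibition relative to vehicle.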

[9] = NCI Yeast Anticancer Drug Screen. Data for the CLN2oe strain (AID 163);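 also: 0% = growth of vehicle-only control cultures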; conditions: S. cerevisiae CLN2oe strain, stronger effect = higher value
Summary of the method: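 First, the altered yeast strain was treated with each compound; second, its growth was measured; finally, inhibition was derived by comparison with vehicle controls.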

[10] = NCI Yeast Anticancer Drug Screen. Data for the cln2 rad14 strain (AID 165);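 also: 0% = growth equal to vehicle treated cultures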; conditions: S. cerevisiae cln2 rad14 strain, stronger effect = higher value
Summary of the method: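 Test compounds were added to cln2 rad14 yeast cultures; inhibition of growth was then determined by comparison with vehicle treatment.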

[11] = NCI Yeast Anticancer Drug Screen. Data for the bub3 strain (AID 167); conditions: S. cerevisiae bub3 mutant strain, stronger effect = higher value
Summary of the method: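 Screening used yeast with an engineered genetic alteration affecting cell cycle control. Compound-exposed cultures were compared with vehicle cultures, and reduced growth was taken as inhibition.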

[12] = NCI Yeast Anticancer Drug Screen. Data for the wt2 strain (AID 169);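 also: 0% = growth of vehicle-treated yeast cultures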; conditions: S. cerevisiae wt2 strain growth inhibition, stronger effect = higher value
Summary of the method: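 The panel's yeast strains carry defined changes in DNA repair or cell cycle genes. Each strain is grown with compound, and growth loss is scored relative to vehicle.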

[13] = NCI Yeast Anticancer Drug Screen. Data for the mlh1 strain (AID 171);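 also: 0% = growth of vehicle-treated control cultures of the same strain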; conditions: S. cerevisiae mlh1 strain growth inhibition, stronger effect = higher value
Summary of the method: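 Inhibition values reflect reduced yeast growth in the presence of compound, referenced to vehicle controls, using a strain chosen for its alteration in DNA repair or cell cycle control.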

[14] = NCI Yeast Anticancer Drug Screen. Data for the sgs1 strain (AID 173);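 also: 0% = growth of vehicle-only control cultures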; conditions: S. cerevisiae sgs1 mutant, stronger effect = higher value
Summary of the method: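 Vehicle-treated cultures served as reference for growth inhibition of a yeast strain altered in DNA damage repair or cell cycle control after compound exposure.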

[15] = NCI Yeast Anticancer Drug Screen. Data for the mlh1 rad18 strain (AID 175); conditions: S. cerevisiae mlh1 rad18 strain growth inhibition, stronger effect = higher value
Summary of the method: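 Inhibition values reflect reduced growth of mutant yeast versus vehicle-treated controls following compound exposure; the mutations affect DNA damage repair.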

[16] = NCI Yeast Anticancer Drug Screen. Data for the rad18 strain (AID 177); conditions: S. cerevisiae rad18 mutant growth inhibition, stronger effect = higher value
Summary of the method: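 Steps: expose repair-mutant yeast to compound; measure growth; express as inhibition relative to vehicle control.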

[17] = at 5.0 µM (retest, dose inferred, filed as 0.5)
[18] = at 50.0 µM (retest, dose inferred, filed as 5.0)

Measured: growth inhibition

O=C(N=Nc1cc(Cl)ccc1Cl)NNc1cc(Cl)ccc1Cl
active: [5]; [18] 76% | [5]; at 50.0 µM 74.4% | [6]; [18] 79% | [6]; at 50.0 µM 78.1% | [8]; [18] 73% | [10]; [18] 82% | [10]; at 50.0 µM 71.8% | [11]; [18] 81% | [15]; [18] 86%
inactive: [1]; at 1.2 µM -2% | [1]; at 3.7 µM -4% | [1]; at 11.0 µM -3% | [1]; at 33.0 µM -2% | [1]; at 100.0 µM 2% | [2]; at 1.2 µM -2% | [2]; at 3.7 µM 0% | [2]; at 11.0 µM -1% | [2]; at 33.0 µM 0% | [2]; at 100.0 µM 4% | [3]; at 1.2 µM -1% | [3]; at 3.7 µM -3% | [3]; at 11.0 µM -1% | [3]; at 33.0 µM -3% | [3]; at 100.0 µM 4% | [4]; at 1.2 µM -3% | [4]; at 3.7 µM -4% | [4]; at 11.0 µM 17% | [4]; at 33.0 µM -12% | [4]; at 100.0 µM 2% | [5]; at 1.2 µM -2% | [5]; at 3.7 µM -2% | [5]; [17] -2% | [5]; at 11.0 µM -23% | [5]; at 33.0 µM -1% | [5]; at 100.0 µM 3% | [6]; at 1.2 µM -1% | [6]; at 3.7 µM 0% | [6]; [17] 19% | [6]; at 11.0 µM 3% | [6]; at 33.0 µM -1% | [6]; at 100.0 µM 4% | [7]; at 1.2 µM -3% | [7]; at 3.7 µM -4% | [7]; at 11.0 µM -5% | [7]; at 33.0 µM 2% | [7]; at 100.0 µM 3% | [8]; [17] 3% | [8]; at 50.0 µM 66.5% | [9]; at 1.2 µM 0% | [9]; at 3.7 µM -7% | [9]; at 11.0 µM 0% | [9]; at 33.0 µM 0% | [9]; at 100.0 µM 9% | [10]; [17] 39% | [11]; at 1.2 µM -1% | [11]; at 3.7 µM 2% | [11]; [17] -30% | [11]; at 11.0 µM 3% | [11]; at 33.0 µM -7% | [11]; at 50.0 µM 60.1% | [11]; at 100.0 µM -6% | [12]; at 1.2 µM -1% | [12]; at 3.7 µM -3% | [12]; at 11.0 µM -2% | [12]; at 33.0 µM -1% | [12]; at 100.0 µM 2% | [13]; at 1.2 µM -1% | [13]; at 3.7 µM -5% | [13]; at 11.0 µM -3% | [13]; at 33.0 µM -1% | [13]; at 100.0 µM 1% | [14]; at 1.2 µM -2% | [14]; at 3.7 µM -1% | [14]; at 11.0 µM -1% | [14]; at 33.0 µM -1% | [14]; at 100.0 µM 1% | [15]; [17] 5% | [15]; at 50.0 µM 68.9% | [16]; at 1.2 µM -4% | [16]; at 3.7 µM -3% | [16]; at 11.0 µM -6% | [16]; at 33.0 µM -21% | [16]; at 100.0 µM 3%

O=c1c2ccccc2ncn1COCc1ccccc1
inactive: [1]; at 1.2 µM -4% | [1]; at 3.7 µM 3% | [1]; at 11.0 µM -22% | [1]; at 33.0 µM -16% | [1]; at 100.0 µM 2% | [2]; at 1.2 µM -2% | [2]; at 3.7 µM -19% | [2]; at 11.0 µM -11% | [2]; at 33.0 µM -13% | [2]; at 100.0 µM 8% | [3]; at 1.2 µM -31% | [3]; at 3.7 µM -30% | [3]; at 11.0 µM -28% | [3]; at 33.0 µM -21% | [3]; at 100.0 µM 8% | [4]; at 1.2 µM -17% | [4]; at 3.7 µM -14% | [4]; at 11.0 µM -11% | [4]; at 33.0 µM 1% | [4]; at 100.0 µM 21% | [5]; at 1.2 µM -10% | [5]; at 3.7 µM 2% | [5]; [17] 14% | [5]; at 11.0 µM 3% | [5]; at 33.0 µM 9% | [5]; [18] 19% | [5]; at 50.0 µM 1.9% | [5]; at 100.0 µM 23% | [6]; at 1.2 µM -12% | [6]; at 3.7 µM -15% | [6]; [17] 14% | [6]; at 11.0 µM -11% | [6]; at 33.0 µM 2% | [6]; [18] 15% | [6]; at 50.0 µM -6.6% | [6]; at 100.0 µM 26% | [7]; at 1.2 µM -13% | [7]; at 3.7 µM 0% | [7]; at 11.0 µM -15% | [7]; at 33.0 µM -6% | [7]; at 100.0 µM 5% | [8]; [17] 13% | [8]; [18] 69% | [9]; at 1.2 µM -26% | [9]; at 3.7 µM -15% | [9]; at 11.0 µM -12% | [9]; at 33.0 µM -20% | [9]; at 100.0 µM -9% | [10]; [17] 12% | [10]; at 50.0 µM 52.4% | [11]; at 1.2 µM -20% | [11]; at 3.7 µM -18% | [11]; [17] 7% | [11]; at 11.0 µM -7% | [11]; at 33.0 µM 29% | [11]; at 100.0 µM 58% | [12]; at 1.2 µM -16% | [12]; at 3.7 µM -3% | [12]; at 11.0 µM -7% | [12]; at 33.0 µM -3% | [12]; at 100.0 µM 15% | [13]; at 1.2 µM 0% | [13]; at 3.7 µM 12% | [13]; at 11.0 µM -4% | [13]; at 33.0 µM 6% | [13]; at 100.0 µM 27% | [14]; at 1.2 µM -49% | [14]; at 3.7 µM -34% | [14]; at 11.0 µM -37% | [14]; at 33.0 µM -21% | [14]; at 100.0 µM -7% | [15]; [17] 18% | [15]; [18] 30% | [15]; at 50.0 µM -22.1% | [16]; at 1.2 µM -3% | [16]; at 3.7 µM -5% | [16]; at 11.0 µM 3% | [16]; at 33.0 µM 9% | [16]; at 100.0 µM 26%
active: [8]; at 50.0 µM 89.5% | [10]; [18] 75% | [11]; [18] 88% | [11]; at 50.0 µM 74.3%
